# Compound activity deposited in PubChem by National Center for Advancing Translational Sciences (NCATS).
# Shown are actives, neighbours in structure and some others; about 2.2% of the full set was active somewhere.
# TrxR1 substrate = rat thioredoxin reductase 1 substrate activity; O89049; purified TrxR1 substrate turnover, NADPH consumption readout; Potency, µM (highest dose often 114 µM), for the others: top-dose activity change, negative = substrate turnover; 390,000 tested, 0.01% active; AID 588456; further: potency means the concentration at half of the fitted maximal effect; on the % scale 0 is the no-effect control and ±100 the full control effect; nearly all actives have a fitted effect of over 50% in size
#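 Rat TrxR1, dispensed at 90 nM, was prereduced with 400 uM NADPH (final) for 5 min at ~22 deg C, then incubated with compound 15 min before 400 uM selenite. A first-read NADPH fluorescence drop versus no-compound background flagged substrates.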
# BRCA1 expr up = activators of BRCA1 expression; MCF7-BRCA1-FFLuc reporter, luminescence, 48 h; response scale: scaled: vehicle 0%, 10 µM genistein 100%; Potency, µM (doses to about 46.1 µM), inactives show at the top dose activation, actives largely listed as activators; 380,000 tested, 1.1% active; AID 624202; further: potency means the concentration at half of the fitted maximal effect; nearly all actives have a fitted effect of over 80% in size
#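 MCF7 cells carrying a BRCA1-firefly luciferase reporter (2000 cells/well, phenol-red free MEM) were attached for 2 h at 37 °C, then given compounds for 48 h. Luminescence was read 15 min after luciferase reagent; activity normalized to genistein (10 microM) and DMSO.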
# IL2 activator = activators of IL-2. IL-2 activation reporter assay, cell-based qHTS; stimulated with anti-CD3/CD4/CD28 beads; in transgenic mouse T cells. activation, % (series mostly up to about 46 µM). 360,000 tested, 0.065% active. AID 652025; in the data active means activation above about 50%; inconclusive means mostly about 30% to 49%; further: 0% is about no effect
#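 Using fluorescent plate cytometry, EGFP and DsRed are detected in transgenic mouse T cells stimulated 18 h at 37 degrees C with antibody-coated beads after 60 min compound pretreatment.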
# rTrxR1 inhibitor = rat TrxR1 inhibition; AID 588453; Potency, µM (top dose mostly 114 µM), for inactives: top-dose activity change, negative = inhibition, most hits filed as inhibitors; recombinant rTrxR1, NADPH fluorescence consumption, selenite substrate; O89049; 390,000 tested, 1% active; further: potency means the concentration at half of the fitted maximal effect; on the % scale 0 is the no-effect control and ±100 the full control effect; nearly all actives have a fitted effect of over 65% in size
#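 Rat TrxR1 (90 nM in the dispensed reagent) was pre-reduced with 400 uM NADPH for 5 min at room temperature, then incubated with compound for 15 min. After 400 uM selenite was added, NADPH fluorescence (Ex 340/Em 450 nm) was followed for 8 min.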
# IDH1 R132H inh = human IDH1 R132H inhibition | IDH1-R132H enzyme, NADPH consumption, diaphorase/resazurin fluorescence | Potency, µM (series often up to 76.6 µM), without a hit: top-dose activity change, negative = inhibition, most hits filed as inhibitors | 390,000 tested, 0.093% active | AID 602179; further: potency means the concentration at half of the fitted maximal effect; on the % scale 0 is the no-effect control and ±100 the full control effect; nearly all actives have a fitted effect of over 65% in size
# Target sequence (O75874 whole entry R132H, stated change not applied): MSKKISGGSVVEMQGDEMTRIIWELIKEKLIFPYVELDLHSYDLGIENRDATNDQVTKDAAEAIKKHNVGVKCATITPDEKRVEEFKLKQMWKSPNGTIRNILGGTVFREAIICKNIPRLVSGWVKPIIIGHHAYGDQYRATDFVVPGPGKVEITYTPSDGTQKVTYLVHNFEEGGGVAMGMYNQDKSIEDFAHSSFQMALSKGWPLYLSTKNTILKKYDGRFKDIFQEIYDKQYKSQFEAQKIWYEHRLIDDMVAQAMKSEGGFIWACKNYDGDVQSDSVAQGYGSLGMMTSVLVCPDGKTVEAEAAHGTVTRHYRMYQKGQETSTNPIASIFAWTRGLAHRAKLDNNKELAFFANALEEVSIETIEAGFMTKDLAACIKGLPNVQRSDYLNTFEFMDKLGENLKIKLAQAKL
#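 IDH1-R132H (0.5 ug/mL) preincubated 30 min with compound, then NADPH (0.016 mM) and alpha-KG (2 mM) added; 80 min at RT, pH 7.5. Remaining NADPH coupled via diaphorase/resazurin to fluorescence (540/590 nm); concentration-response curves normalized to no-enzyme control.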
# Giardia killer = kills Giardia lamblia; Giardia lamblia trophozoite viability; activity change, % at 7.66 µM, hits read low; 340,000 tested, 0.15% active; in the data active means activity change below about -80%; inconclusive means between about -30% and that limit;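 further: parasites exposed to compound for two days anaerobically before the ATP read; on the % scale 0 is the no-effect control and ±100 the full control effect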
#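 Giardia lamblia trophozoites (100 cells/well) were incubated with compounds for 48 h at 37 deg C under anaerobic conditions. Viability was read as ATP content by one-step luminescence after 15-30 min at room temperature.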
# * = called active by the depositor; u = inconclusive; x = no result given; [ ] = dose if it differs, or a comment. Unless noted, the call rests on the fitted dose curve; in most records, active means well fitted curve in the direction sought with a large enough effect; inconclusive means small, poorly fitted or top-dose-only effect, or another doubt; inactive means no such curve, though single readings can be large; an effect the other way counts as inactive or inconclusive.
SMILES,TrxR1 substrate,BRCA1 expr up,IL2 activator,rTrxR1 inhibitor,IDH1 R132H inh,Giardia killer
CCC(C)NC(=O)c1cc2cc3ccc(OC)cc3nc2o1 (stereo not given),214%[57.1 µM],11µM*,-3,-132%,6%,0
CCCCn1nc(C(=O)Oc2ccc3c(C)cc(=O)oc3c2)c2ccccc2c1=O,569%,0%,1,79µM*,9%,-20
Cc1ccc(Cn2c(C(C)Nc3nc(-c4ccc(Cl)c([N+](=O)[O-])c4)cs3)nc3cc(C(F)(F)F)ccc32)cc1 (stereo not given),1%,-24%,0,12%,-1%[38.3 µM],29
Cc1c(C(=O)Oc2cc(N)n(S(C)(=O)=O)n2)cccc1[N+](=O)[O-],5%,-6%,-3,25µM*,-2%,0
CCOCCCNC(=O)c1ccc2c(=O)n(CCc3ccc(OC)c(OC)c3)c(=O)[nH]c2c1,3%[57.1 µM],x,x,16%[57.1 µM],-12%,x
Nc1ccc(/C=C/c2ccnc3ccccc23)c(N)c1,-5%,x,x,u,x,x
COCCN1C(=O)c2oc3ccccc3c(=O)c2C1c1ccc(C(=O)OC)cc1 (stereo not given),8%[57.1 µM],21%,-3,17%[57.1 µM],-7%,-6
Cc1cc(C)cc(NC(=O)COC(=O)CCCC2=NS(=O)(=O)c3ccccc3N2)c1,-3%,-9%,0,3%,4%,-5
CN(C(=O)CSc1ncnc2sccc12)C1CCS(=O)(=O)C1 (stereo not given),0%,-13%,1,9%,-1%,u
COc1ccc(C(=O)Nc2nc3ccccc3s2)cc1OC,4%[57.1 µM],4.5µM*,0,5%[57.1 µM],4%,-11
COc1ccc(C2(CNC(=O)C(=O)Nc3ccc(F)cc3)CCCC2)cc1OC,-3%,x,x,3%,14%,x
COc1ccc(C2CC(=O)N(CC(=O)Nc3ccc(C)c(Cl)c3)c3ccccc3S2)cc1OC (stereo not given),3%,-49%,x,24%,-9%,x
COC(=O)[C@@H]1CCCN1S(=O)(=O)Cc1ccccc1,3%,x,x,20%,x,x
Cc1csc[n+]1CC(=O)c1ccccc1,-3%,x,x,12%,x,x
CC/C(=C/c1ccccc1)c1cc(Oc2ccccc2)cc2oc3ccccc3c12,59%,x,x,-25%,x,x
COc1ccc(S(=O)(=O)NCC(c2ccco2)S(=O)(=O)c2cccs2)cc1C (stereo not given),2%[57.1 µM],x,x,u,7%,x
Cc1ccc(C2NNC(=O)C2NC(=O)c2ccccc2)cc1 (stereo not given),14%[57.1 µM],11µM*,0,20%[57.1 µM],4%,-9
Cc1cccc(-n2c3nc(=O)[nH]c(=O)c-3cc3ccc(Cl)cc32)c1C,188%,-3%,x,5%,-7%,x
CCc1ccc(-n2c(=O)c3sc4ccccc4c3n(CC(=O)N(CC)Cc3ccccc3)c2=O)cc1,7%,0%,x,19%,4%,x
CSc1nsc(N/N=C/c2ccc3c(c2)OCO3)c1C#N,3%,4µM*,0,6%,8%,-2
O=C(/C=C/c1ccco1)Nc1ccc2c(c1)OCO2,-13%,66%,-2,71µM*,9%,-12
CN1CCN(C(=O)c2ccc(COc3ccc(C(C)(C)C)cc3)o2)CC1,-6%,3.5µM*,-1,-8%,4%,-3
CCOC(=O)c1cc([N+](=O)[O-])c([N+](=O)[O-])cc1NC(C)=O,-5%[57.1 µM],-98%,-2,3.2µM*,4%,4
CC(C)Sc1nc(N)nc(-c2cccs2)c1C#N,7%[57.1 µM],4µM*,-4,12%[57.1 µM],2%,-6
Cc1ccc(-c2cc(NC(=O)C(C)Oc3ccc(C)c(C)c3)on2)cc1 (stereo not given),-3%,x,x,12%,17%,x
SMILES,TrxR1 substrate,BRCA1 expr up,IL2 activator,rTrxR1 inhibitor,IDH1 R132H inh,Giardia killer
CNc1oc(-c2ccc(F)cc2)nc1S(=O)(=O)c1ccccc1,1%[57.1 µM],-35%,0,1%[57.1 µM],-1%,7
O=C(COc1ccccc1)Nc1nc2ccccc2[nH]1,0%,13µM*,0,-5%,2%,-8
CC(C)(C)OC(=O)N1CCC(c2c(C(=O)NCCN3CCOCC3)cnn2-c2ccc(F)cc2F)CC1,-3%,x,x,8%,5%,x
N#C/C(=C/c1ccc(N2CCCCCC2)o1)c1ccc(F)cc1,11%[57.1 µM],-79%,3,5µM*,-8%,-1
CCCCn1c(SCC(=O)NCCCOC)nc2c(sc3ccccc32)c1=O,9%[57.1 µM],19%,x,15%[0.457 µM],9%,-20
O/C(=C\c1nc2ccccc2[nH]1)c1cccs1,4%,13µM*,1,45µM*,-15%,-24
O=C1C(Cl)=C(NS(=O)(=O)c2ccc([N+](=O)[O-])cc2)C(=O)c2ccccc21,-13%,-94%,-5,0.79µM*,4%,18
Cc1ccc(C2=Nc3cccnc3C(c3ccccc3)=NN2)cc1,-7%[57.1 µM],6.3µM*,0,10%[57.1 µM],6%,-16
COc1ccccc1CNC(=O)c1cc2ccc3ccc(C)[nH]c3c2n1,3%,-7%,x,21%,16%,x
Cc1ccc(NC(=O)C2CCCC2)c(Br)c1,0%,29%,0,12%,2%,14
Cc1nc2ccc(NC(=O)c3ccccc3)cc2s1,0%,3.5µM*,-1,11%,7%,-13
O=C1C(Cl)=C(N2CCCCC2)C(=O)C(Cl)=C1c1cnc(N2CCCCC2)s1,-3%,-54%,-2,1.8µM*,24%,19
CC1=NN(C(N)=S)C(=O)C1N=Nc1ccc(S(N)(=O)=O)cc1 (stereo not given),-14%,26%,0,-36%,u,12
COc1cc(O)c(C(C)=O)c(OC)c1,6%,-4%,1,22%,7%,19
Nc1ccc(S(=O)(=O)N2CCOCC2)cc1,4%,14%,x,4%,x,-25
Cc1ccc(/C=N/Nc2ccnc3cc(Cl)ccc23)c(C)c1,-10%,-91%,-4,-22%,-6%,-88*
O=S(=O)(CCSc1nc2ccccc2o1)c1nc2ccccc2s1,3%[57.1 µM],-81%,-3,1.1µM*,9%,4
CCOC(=O)CSc1nnc(NCC(=O)OC(C)C)c(=O)[nH]1,-3%[57.1 µM],7%,0,1.8µM*,7%,4
CCSc1nnc(NC(=O)c2cccc3ccccc23)s1,17%,-30%,-1,24%,5%,10
COC(=O)c1ccc(C(=O)Nc2ccc(C(C)C)cc2N)cc1,5%,11µM*,2,15%[57.1 µM],-2%,17
COc1ccc(N2C(=O)CC(Sc3nnc(-c4ccccc4F)n3C)C2=O)cc1 (stereo not given),0%,4%,-1,32µM*,-7%,6
O=C(O)c1ccc(/C=N\Nc2ccccn2)cc1,-2%[57.1 µM],2.5µM*,0,1%[57.1 µM],-2%,-19
O=C(Oc1ccc(=O)n(-c2ccccc2)n1)c1cccc(Cl)c1,13%[57.1 µM],1%,1,3.5µM*,0%,-16
O=c1oc(CCCO)cc2ccc(/C=C/c3cccc([N+](=O)[O-])c3)cc12,2%,6.3µM*,0,2%,-1%,-7
COCCCNc1nc2c(S(=O)(=O)c3ccccc3)nnn2c2ccc(Cl)cc12,32%,x,x,1%,-4%,x
